# Results reported in PubChem BioAssay (Tox21).
# Inconclusive results are not listed. A call without a number means that no potency is given here. Values without a mark were called inactive. Active and inactive are the calls of the source. Unless noted, the call rests on the fitted dose curve; in most records, active means well fitted curve in the direction sought with a large enough effect in the repeat runs; inconclusive means weak or mixed curves; inactive means no such curve, though single readings can be large; an effect the other way counts as inactive or inconclusive.
# Key:
# [1] = qHTS RealTime-Glo MT Cell Viability Assay in HEK293 cells - 8 hour (AID 1224887); further: top concentration of the series differs between compounds; nearly all actives have a fitted effect of over 50% in size
# Procedure, shortened: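 Nonlytic bioluminescent viability monitoring. HEK293 at 600 cells/well with reagent; 5 h settle; compound transfer by pintool; plates held at 37 C and read at set time points.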
# [2] = A CellTox Green Cytotoxicity Assay to monitor cytotoxicity in HEK293 cells - 16 hour (AID 1224888); further: nearly all actives have a fitted effect of over 35% in size
# Procedure, shortened: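 Cytotoxicity was tracked continuously in HEK293 cells by a DNA-binding dye excluded from viable cells. Compounds were transferred in DMSO 5 h after seeding; fluorescence was recorded at intervals up to 40 h.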
# [3] = qHTS RealTime-Glo MT Cell Viability Assay in HepG2 cells - 0 hour (AID 1224889); further: nearly all actives have a fitted effect of over 50% in size
# Procedure, shortened: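 Tox21 10K library screened in qHTS format on HepG2 cells carrying RealTime-Glo reagents. Compounds were added after a 5 h preincubation, and the luminescent signal from continuous culture was measured repeatedly during 40 h treatment.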
# [4] = A CellTox Green Cytotoxicity Assay to monitor cytotoxicity in HepG2 cells - 8 hour (AID 1224890); further: nearly all actives have a fitted effect of over 45% in size
# Procedure, shortened: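 Real-time, homogeneous cytotoxicity readout: dead-cell DNA staining by CellTox Green in HepG2 monolayers, fluorescence measured at timed intervals up to 40 h of continuous compound exposure.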
# [5] = qHTS assay to identify small molecule antagonists of the estrogen receptor alpha (ER-alpha) signaling pathway using the BG1 cell line in the presence of 0.1 nM 17-beta-estradiol - cell viability counter screen (AID 1259241); further: nearly all actives have a fitted effect of over 40% in size
# Procedure, shortened: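 Viability in VM7Luc4E2 cells after 22 hr compound exposure under 0.1 nM 17beta-estradiol stimulation, by CellTiter-Fluor.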
# [6] = qHTS assay to identify small molecule antagonists of the androgen receptor (AR) signaling pathway using the MDA cell line in the presence of 0.5 nM R1881 - cell viability counter screen (AID 1259242); further: nearly all actives have a fitted effect of over 45% in size
# Procedure, shortened: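 Cytotoxicity toward MDA-kb2 cells is measured by CellTiter-Fluor live-cell protease fluorescence after 16 hr compound exposure at 37C in the presence of 0.5 nM R1881 stimulator.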
# [7] = qHTS assay to identify small molecule HDAC inhibitors (AID 1259364); further: nearly all actives have a fitted effect of over 45% in size; further: potency means the concentration at half of the fitted maximal effect; on activity change, negative = inhibition: top concentration of the series differs between compounds
# Procedure, shortened: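 Homogeneous cell-based luminescent assay of endogenous class I/II HDAC activity; HCT-116 cells, 2 h compound exposure, 30 min HDAC-Glo development at RT.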
# [8] = biological target: Estrogen receptor (Homo sapiens) (UniProt P03372); test: qHTS assay to identify small molecule antagonists of the estrogen receptor alpha (ER-alpha) signaling pathway using the BG1 cell line in the presence of 0.1 nM 17-beta-estradiol (AID 1259244); further: nearly all actives have a fitted effect of over 50% in size
# Procedure, shortened: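 After 5 days in hormone-depleted medium (charcoal-stripped serum, no phenol red), VM7Luc4E2 cells were seeded, incubated 24 h, then co-treated with compound and 0.1 nM (final) estradiol for 22 h before luminescence detection.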
# [9] = qHTS assay to identify small molecule phospholipidosis (PLD) inducers (AID 1259344; active means well fitted curve in the direction sought with a large enough effect; an effect the other way counts as inactive or inconclusive)
# Procedure, shortened: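 HepG2 cells grown on collagen I take up LipidTOX Red while exposed to compound for 24 h; after fixation they are imaged at 20x and pit metrics are extracted.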
# Sequence of Estrogen receptor (Homo sapiens) (P03372 whole entry, looked up): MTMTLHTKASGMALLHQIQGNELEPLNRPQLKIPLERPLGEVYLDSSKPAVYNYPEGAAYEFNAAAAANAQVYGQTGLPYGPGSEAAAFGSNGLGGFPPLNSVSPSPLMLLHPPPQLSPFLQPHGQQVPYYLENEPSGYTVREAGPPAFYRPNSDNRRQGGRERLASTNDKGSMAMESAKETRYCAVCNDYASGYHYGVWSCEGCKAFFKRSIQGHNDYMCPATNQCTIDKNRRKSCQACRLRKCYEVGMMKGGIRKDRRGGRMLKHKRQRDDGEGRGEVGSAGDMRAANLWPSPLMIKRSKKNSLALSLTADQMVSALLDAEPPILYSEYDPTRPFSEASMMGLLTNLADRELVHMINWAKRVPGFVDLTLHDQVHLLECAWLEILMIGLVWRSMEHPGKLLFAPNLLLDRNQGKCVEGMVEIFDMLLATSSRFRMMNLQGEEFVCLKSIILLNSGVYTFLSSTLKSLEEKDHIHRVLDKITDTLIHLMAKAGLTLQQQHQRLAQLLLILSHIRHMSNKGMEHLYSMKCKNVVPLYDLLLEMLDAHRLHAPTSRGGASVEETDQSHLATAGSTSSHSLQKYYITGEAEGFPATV
compound,measurement,setting,value
CCCCCCCCOCCC#N,outcome,[1],inactive
same,Potency,[2],inactive
same,Potency,[3],inactive
same,Potency,[4],inactive
same,outcome,[5],inactive
same,outcome,[6],inactive
same,Potency,[7],inactive
C=CCCCCCCCCOC(C)=O,outcome,[1],inactive
same,Potency,[2],inactive
same,Potency,[3],inactive
same,Potency,[4],inactive
same,outcome,[5],inactive
same,outcome,[6],inactive
same,outcome,[8],inactive
same,Potency,[7],inactive
NC[C@H]1O[C@H](O[C@H]2[C@H](O)[C@@H](O[C@H]3O[C@H](CO)[C@@H](O)[C@H](N)[C@H]3O)[C@H](N)C[C@@H]2N)[C@H](N)[C@@H](O)[C@@H]1O,"activity change, negative = cytotoxicity",[1],14.7% [at 15.8 µM]
same,activity change,[2],"2% [at 15.8 µM, active compounds read high]"
same,"activity change, negative = cytotoxicity",[3],5.28% [at 15.8 µM]
same,cytotoxicity increase,[4],0.922% [at 15.8 µM]
same,"activity change, negative = cytotoxicity",[5],2.9% [at 19 µM]
same,"viability change, negative = cytotoxic",[6],-0.928% [at 19 µM]
same,Potency,[9],inactive
same,"activity change, negative = inhibition",[7],0.718% [at 19 µM]
COc1ccc(Cl)cc1C,outcome,[1],inactive
same,Potency,[2],inactive
same,Potency,[3],inactive
same,Potency,[4],inactive
same,outcome,[5],inactive
same,outcome,[6],inactive
same,Potency,[7],inactive
CCCC[O][Al]([O]CCCC)[O]CCCC,outcome,[1],inactive
same,Potency,[2],inactive
same,Potency,[3],inactive
same,Potency,[4],inactive
same,outcome,[5],inactive
same,outcome,[6],inactive
same,Potency,[7],inactive
NC(=O)CC[C@@H](N)C(=O)O,outcome,[1],inactive
same,Potency,[2],inactive
same,Potency,[3],inactive
same,Potency,[4],inactive
same,outcome,[5],inactive
same,outcome,[6],inactive
same,Potency,[9],inactive
same,Potency,[7],inactive
CCO/C=C1\N=C(c2ccccc2)OC1=O,outcome,[1],inactive
same,Potency,[2],inactive
same,Potency,[3],inactive
same,Potency,[4],inactive
same,outcome,[5],inactive
same,outcome,[6],inactive
same,Potency,[7],inactive
O=c1c(O)c(O)c1=O,outcome,[1],inactive
same,Potency,[2],inactive
same,Potency,[3],inactive
same,Potency,[4],inactive
same,outcome,[5],inactive
same,outcome,[6],inactive
same,Potency,[7],inactive
C=CC(=O)OCC[N+](C)(C)C,outcome,[1],inactive
same,Potency,[2],inactive
same,Potency,[3],inactive
same,Potency,[4],inactive
same,outcome,[5],inactive
same,outcome,[6],inactive
same,outcome,[8],inactive
same,Potency,[7],inactive
NCC1CCC(C(=O)Oc2ccc(CCC(=O)O)cc2)CC1 (configuration not stated),outcome,[1],inactive
same,Potency,[2],inactive
same,Potency,[3],inactive
same,Potency,[4],inactive
same,outcome,[5],inactive
same,outcome,[6],inactive
same,Potency,[9],inactive
same,Potency,[7],8.41 µM (active)
CC(C)(C)OC(=O)c1ccccc1C(=O)O,outcome,[1],inactive
same,Potency,[2],inactive
same,Potency,[3],inactive
same,Potency,[4],inactive
same,outcome,[5],inactive
same,outcome,[6],inactive
same,outcome,[8],inactive
same,Potency,[7],inactive
C=CCN(CC=C)CC=C,outcome,[1],inactive
same,Potency,[2],inactive
same,Potency,[3],inactive
same,Potency,[4],inactive
same,outcome,[5],inactive
same,outcome,[6],inactive
same,Potency,[7],inactive
O=C(O)P(=O)(O)O,outcome,[1],inactive
same,Potency,[2],inactive
same,Potency,[3],inactive
same,Potency,[4],inactive
same,outcome,[5],inactive
same,outcome,[6],inactive
same,Potency,[9],inactive
same,Potency,[7],inactive
O=C1CC2(CCCC2)CC(=O)N1CCNCC1COc2ccccc2O1 (configuration not stated),outcome,[1],inactive
same,Potency,[2],inactive
same,Potency,[3],inactive
same,Potency,[4],inactive
same,outcome,[5],inactive
same,outcome,[6],inactive
same,Potency,[9],inactive
CNC(=O)c1c(I)c(NC(C)=O)c(I)c(C(=O)O)c1I,outcome,[1],inactive
same,Potency,[2],inactive
same,Potency,[3],inactive
same,Potency,[4],inactive
same,outcome,[5],inactive
same,outcome,[6],inactive
same,Potency,[7],inactive
C[C@H]1COc2c(C3(N)CC3)c(F)cc3c(=O)c(C(=O)O)cn1c23,outcome,[1],inactive
same,Potency,[2],inactive
same,Potency,[3],inactive
same,Potency,[4],inactive
same,outcome,[5],inactive
same,outcome,[6],inactive
same,Potency,[9],inactive
same,Potency,[7],inactive
C=C(C)C(=O)OCCOC1CC2CC1C1C=CCC21 (configuration not stated),outcome,[1],inactive
same,Potency,[2],inactive
same,Potency,[3],inactive
same,Potency,[4],inactive
same,outcome,[5],inactive
same,outcome,[6],inactive
same,Potency,[7],inactive
CNC(C)=O,outcome,[1],inactive
same,Potency,[2],inactive
same,Potency,[3],inactive
same,Potency,[4],inactive
same,outcome,[5],inactive
same,outcome,[6],inactive
same,outcome,[8],inactive
same,Potency,[7],inactive
Cc1cccc(N)n1,outcome,[1],inactive
same,Potency,[2],inactive
same,Potency,[3],inactive
same,Potency,[4],inactive
same,outcome,[5],inactive
same,outcome,[6],inactive
same,outcome,[8],inactive
same,Potency,[7],inactive
C/C=C/C(=O)CCCC,outcome,[1],inactive
same,Potency,[2],inactive
same,Potency,[3],inactive
same,Potency,[4],inactive
same,outcome,[5],inactive
same,outcome,[6],inactive
same,outcome,[8],inactive
same,Potency,[7],inactive
CCOC(=O)CN1CCCC1=O,outcome,[1],inactive
same,Potency,[2],inactive
same,Potency,[3],inactive
same,Potency,[4],inactive
same,outcome,[5],inactive
same,outcome,[6],inactive
same,outcome,[8],inactive
same,Potency,[7],inactive
C=COCCCCO,outcome,[1],inactive
same,Potency,[2],inactive
same,Potency,[3],inactive
same,Potency,[4],inactive
same,outcome,[5],inactive
same,outcome,[6],inactive
same,outcome,[8],inactive
same,Potency,[7],inactive
CCO[Si](CC(C)C)(OCC)OCC,outcome,[1],inactive
same,Potency,[2],inactive
same,Potency,[3],inactive
same,Potency,[4],inactive
same,outcome,[5],inactive
same,outcome,[6],inactive
same,outcome,[8],inactive
same,Potency,[7],inactive
CNCCc1ccccn1,outcome,[1],inactive
same,Potency,[2],inactive
same,Potency,[3],inactive
same,Potency,[4],inactive
same,outcome,[5],inactive
same,outcome,[6],inactive
same,Potency,[9],inactive
CC(C)(C)c1ccc(N)cc1,outcome,[1],inactive
same,Potency,[2],inactive
same,Potency,[3],inactive
same,Potency,[4],inactive
same,outcome,[5],inactive
same,outcome,[6],inactive
same,outcome,[8],inactive
same,Potency,[7],inactive
COC(=O)C(c1ccccc1Cl)N1CCc2sccc2C1 (configuration not stated),outcome,[1],inactive
same,Potency,[2],inactive
same,Potency,[3],inactive
same,Potency,[4],inactive
same,outcome,[5],inactive
same,outcome,[6],inactive
same,Potency,[9],inactive
same,Potency,[7],inactive
COc1ccc2cc(CCC(C)=O)ccc2c1,outcome,[1],inactive
same,Potency,[2],inactive
same,Potency,[3],inactive
same,Potency,[4],inactive
same,outcome,[5],inactive
same,outcome,[6],inactive
same,Potency,[9],inactive
Cc1ccc(O)c(C(=O)c2ccccc2)c1,outcome,[1],inactive
same,Potency,[2],inactive
same,Potency,[3],inactive
same,Potency,[4],inactive
same,outcome,[5],inactive
same,outcome,[6],inactive
same,Potency,[7],inactive
